Data from PubChem BioAssay (NCI).
About 79,000 compounds went through this panel and 15% of them were active in at least one assay; those are over-represented in the sample as a whole. A number with no mark means an inactive call. Activity calls are given as the source filed them. Rule as the data show it: active = growth inhibition above about 70%; inactive = the rest.

What was measured:
[1] = NCI Yeast Anticancer Drug Screen. Data for the rad50 strain (AID 155);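 also: 0% = growth of vehicle-only cultures of the same strain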; details: S. cerevisiae rad50 strain growth inhibition, hits give high values
Procedure, shortened: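 Relative growth inhibition (compound vs vehicle) was measured in yeast with a defined repair-gene alteration.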

[2] = NCI Yeast Anticancer Drug Screen. Data for the mec2-1 strain (AID 157); details: S. cerevisiae mec2-1 strain, hits give high values
Procedure, shortened: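 Vehicle-treated cultures served as reference for growth inhibition of compound-exposed mec2-1 yeast.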

[3] = NCI Yeast Anticancer Drug Screen. Data for the sgs1 mgt1 strain (AID 161);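 also: 0% = growth of cultures given vehicle only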; details: S. cerevisiae sgs1 mgt1 strain, hits give high values
Procedure, shortened: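 Read-out: growth inhibition vs vehicle controls. Cells: mutant yeast strain deficient in DNA damage repair.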

[4] = NCI Yeast Anticancer Drug Screen. Data for the cln2 rad14 strain (AID 165);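 also: 0% = growth equal to vehicle treated cultures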; details: S. cerevisiae cln2 rad14 strain, hits give high values
Procedure, shortened: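 Each compound was tested on cln2 rad14 yeast. Inhibition of growth was calculated against vehicle-exposed controls.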

[5] = NCI Yeast Anticancer Drug Screen. Data for the bub3 strain (AID 167); details: S. cerevisiae bub3 mutant strain, hits give high values
Procedure, shortened: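 Screening used yeast with an engineered genetic alteration affecting cell cycle control. Compound-exposed cultures were compared with vehicle cultures, and reduced growth was taken as inhibition.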

[6] = NCI Yeast Anticancer Drug Screen. Data for the mlh1 rad18 strain (AID 175); details: S. cerevisiae mlh1 rad18 strain growth inhibition, hits give high values
Procedure, shortened: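 Vehicle-treated cultures served as the reference for growth inhibition in a yeast strain carrying DNA damage repair alterations exposed to each compound.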

[7] = at 5.0 µM (retest, dose inferred, filed as 0.5)
[8] = at 50.0 µM (retest, dose inferred, filed as 5.0)

## O=C1c2ccccc2CC(Br)c2ccccc21 (configuration not stated)
[1]; [7]
  growth inhibition: -2%
[1]; [8]
  growth inhibition: 97% (active)
[1]; at 50.0 µM
  growth inhibition: 97.2% (active)
[2]; [7]
  growth inhibition: -4%
[2]; [8]
  growth inhibition: 94% (active)
[2]; at 50.0 µM
  growth inhibition: 27.4%
[3]; [7]
  growth inhibition: 3%
[3]; [8]
  growth inhibition: 94% (active)
[3]; at 50.0 µM
  growth inhibition: 81.8% (active)
[4]; [7]
  growth inhibition: -77%
[4]; [8]
  growth inhibition: 80% (active)
[4]; at 50.0 µM
  growth inhibition: 1.7%
[5]; [7]
  growth inhibition: -10%
[5]; [8]
  growth inhibition: -3%
[5]; at 50.0 µM
  growth inhibition: 42.5%
[6]; [7]
  growth inhibition: 1%
[6]; [8]
  growth inhibition: 98% (active)
[6]; at 50.0 µM
  growth inhibition: 97.7% (active)

## Cc1cccc(NC(=O)C(=O)C(C2OC(=O)c3ccccc32)[N+](=O)[O-])c1C (configuration not stated)
[1]; [7]
  growth inhibition: 8%
[1]; [8]
  growth inhibition: 69%
[1]; at 50.0 µM
  growth inhibition: 85.4% (active)
[2]; [7]
  growth inhibition: -24%
[2]; [8]
  growth inhibition: 82% (active)
[2]; at 50.0 µM
  growth inhibition: 86.8% (active)
[3]; [7]
  growth inhibition: 9%
[3]; [8]
  growth inhibition: 75% (active)
[3]; at 50.0 µM
  growth inhibition: 87.7% (active)
[4]; [7]
  growth inhibition: 27%
[4]; [8]
  growth inhibition: 79% (active)
[4]; at 50.0 µM
  growth inhibition: 90.4% (active)
[5]; [7]
  growth inhibition: -13%
[5]; [8]
  growth inhibition: 92% (active)
[5]; at 50.0 µM
  growth inhibition: 88.3% (active)
[6]; [7]
  growth inhibition: -21%
[6]; [8]
  growth inhibition: 89% (active)
[6]; at 50.0 µM
  growth inhibition: 83.3% (active)

## CC(C)C1/C(=N/O)CC(c2ccccc2)N(N=O)C1c1ccccc1 (configuration not stated)
[1]; [7]
  growth inhibition: 10%
[1]; [8]
  growth inhibition: 97% (active)
[1]; at 50.0 µM
  growth inhibition: 82.3% (active)
[2]; [7]
  growth inhibition: -13%
[2]; [8]
  growth inhibition: 98% (active)
[2]; at 50.0 µM
  growth inhibition: 93% (active)
[3]; [7]
  growth inhibition: 3%
[3]; [8]
  growth inhibition: 98% (active)
[3]; at 50.0 µM
  growth inhibition: 90.7% (active)
[4]; [7]
  growth inhibition: 15%
[4]; [8]
  growth inhibition: 96% (active)
[4]; at 50.0 µM
  growth inhibition: 87.7% (active)
[5]; [7]
  growth inhibition: 4%
[5]; [8]
  growth inhibition: 98% (active)
[5]; at 50.0 µM
  growth inhibition: 88% (active)
[6]; [7]
  growth inhibition: -6%
[6]; [8]
  growth inhibition: 98% (active)
[6]; at 50.0 µM
  growth inhibition: 90.3% (active)

## O=S(=O)(NC1CCCCC1)c1ccc2c(c1)OCCOCCOCCOCCO2
[1]; [7]
  growth inhibition: 7%
[1]; [8]
  growth inhibition: 22%
[1]; at 50.0 µM
  growth inhibition: 40.3%
[2]; [7]
  growth inhibition: 9%
[2]; [8]
  growth inhibition: 37%
[2]; at 50.0 µM
  growth inhibition: 23.8%
[3]; [7]
  growth inhibition: 0%
[3]; [8]
  growth inhibition: 63%
[3]; at 50.0 µM
  growth inhibition: 70.7% (active)
[4]; [7]
  growth inhibition: -7%
[4]; [8]
  growth inhibition: 39%
[4]; at 50.0 µM
  growth inhibition: 36%
[5]; [7]
  growth inhibition: -24%
[5]; [8]
  growth inhibition: 53%
[5]; at 50.0 µM
  growth inhibition: 73.2% (active)
[6]; [7]
  growth inhibition: 5%
[6]; [8]
  growth inhibition: 31%
[6]; at 50.0 µM
  growth inhibition: 65.5%

## N=C(N)c1ccc(Oc2ccc(Oc3ccc(C(=N)N)cc3)cc2)cc1
[1]; [7]
  growth inhibition: 43%
[1]; [8]
  growth inhibition: 69%
[1]; at 50.0 µM
  growth inhibition: 70.8% (active)
[2]; [7]
  growth inhibition: 39%
[2]; [8]
  growth inhibition: 68%
[2]; at 50.0 µM
  growth inhibition: 83.8% (active)
[3]; [7]
  growth inhibition: 59%
[3]; [8]
  growth inhibition: 89% (active)
[3]; at 50.0 µM
  growth inhibition: 81.2% (active)
[4]; [7]
  growth inhibition: 50%
[4]; [8]
  growth inhibition: 80% (active)
[4]; at 50.0 µM
  growth inhibition: 64.6%
[5]; [7]
  growth inhibition: 53%
[5]; [8]
  growth inhibition: 79% (active)
[5]; at 50.0 µM
  growth inhibition: 65.7%
[6]; [7]
  growth inhibition: 57%
[6]; [8]
  growth inhibition: 90% (active)
[6]; at 50.0 µM
  growth inhibition: 81.5% (active)

## C/C(=C/C(=O)N1c2ccccc2CC1c1c[nH]c2ccccc12)C(=O)O (configuration not stated)
[1]; [7]
  growth inhibition: -1%
[1]; [8]
  growth inhibition: 39%
[1]; at 50.0 µM
  growth inhibition: 62.1%
[2]; [7]
  growth inhibition: -8%
[2]; [8]
  growth inhibition: 5%
[2]; at 50.0 µM
  growth inhibition: -2.65%
[3]; [7]
  growth inhibition: -3%
[3]; [8]
  growth inhibition: 33%
[3]; at 50.0 µM
  growth inhibition: 46.9%
[4]; [7]
  growth inhibition: -79%
[4]; [8]
  growth inhibition: 8%
[4]; at 50.0 µM
  growth inhibition: -0.65%
[5]; [7]
  growth inhibition: -4%
[5]; [8]
  growth inhibition: 20%
[5]; at 50.0 µM
  growth inhibition: 17.1%
[6]; [7]
  growth inhibition: -2%
[6]; [8]
  growth inhibition: 15%
[6]; at 50.0 µM
  growth inhibition: 40.9%

## O=[N+]([O-])c1ccc(S(=O)(=O)N/N=C/C=C/c2ccccc2)cc1
[1]; [7]
  growth inhibition: 6%
[1]; [8]
  growth inhibition: 13%
[1]; at 50.0 µM
  growth inhibition: 71% (active)
[2]; [7]
  growth inhibition: 2%
[2]; [8]
  growth inhibition: 17%
[2]; at 50.0 µM
  growth inhibition: 37%
[3]; [7]
  growth inhibition: 4%
[3]; [8]
  growth inhibition: 14%
[3]; at 50.0 µM
  growth inhibition: 87.5% (active)
[4]; [7]
  growth inhibition: -4%
[4]; [8]
  growth inhibition: 16%
[4]; at 50.0 µM
  growth inhibition: 48.3%
[5]; [7]
  growth inhibition: 6%
[5]; [8]
  growth inhibition: 36%
[5]; at 50.0 µM
  growth inhibition: 48.6%
[6]; [7]
  growth inhibition: 6%
[6]; [8]
  growth inhibition: 39%
[6]; at 50.0 µM
  growth inhibition: 75.5% (active)

## COc1ccc2nc3cc([N+](=O)[O-])ccc3c(NCCO)c2c1
[1]; [7]
  growth inhibition: -24%
[1]; [8]
  growth inhibition: 77% (active)
[1]; at 50.0 µM
  growth inhibition: 58.5%
[2]; [7]
  growth inhibition: -9%
[2]; [8]
  growth inhibition: 66%
[2]; at 50.0 µM
  growth inhibition: 47.8%
[3]; [7]
  growth inhibition: -26%
[3]; [8]
  growth inhibition: 80% (active)
[3]; at 50.0 µM
  growth inhibition: 44.6%
[4]; [7]
  growth inhibition: -6%
[4]; [8]
  growth inhibition: 89% (active)
[4]; at 50.0 µM
  growth inhibition: 75.1% (active)
[5]; [7]
  growth inhibition: -18%
[5]; [8]
  growth inhibition: 30%
[5]; at 50.0 µM
  growth inhibition: 49%
[6]; [7]
  growth inhibition: 4%
[6]; [8]
  growth inhibition: 82% (active)
[6]; at 50.0 µM
  growth inhibition: 49.9%

## CCOC(=O)c1ccc(NC(=O)CCl)cc1
[1]; [7]
  growth inhibition: 3%
[1]; [8]
  growth inhibition: 99% (active)
[1]; at 50.0 µM
  growth inhibition: 51.9%
[2]; [7]
  growth inhibition: 8%
[2]; [8]
  growth inhibition: 98% (active)
[2]; at 50.0 µM
  growth inhibition: 38.7%
[3]; [7]
  growth inhibition: 21%
[3]; [8]
  growth inhibition: 98% (active)
[3]; at 50.0 µM
  growth inhibition: 67.5%
[4]; [7]
  growth inhibition: 8%
[4]; [8]
  growth inhibition: 91% (active)
[4]; at 50.0 µM
  growth inhibition: 28.7%
[5]; [7]
  growth inhibition: 0%
[5]; [8]
  growth inhibition: 95% (active)
[5]; at 50.0 µM
  growth inhibition: 40%
[6]; [7]
  growth inhibition: 12%
[6]; [8]
  growth inhibition: 99% (active)
[6]; at 50.0 µM
  growth inhibition: 64.2%
